We go through 15 molecules from PubChem BioAssay (NCI).

Each structure is given as a SMILES string. Compounds without any hit were thinned out: in the full panel of roughly 83,000, 20% have a hit.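 The test compound was applied at a single concentration to cells in 96-well plates for 48 hours, and percent growth was recorded.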 Unmarked numbers belong to inactive results. Activity calls are given as the source filed them. Rule for the calls: active = growth percent below 10; inactive = the rest.

Some test systems named below: HCT-15 colon; HT29 colon; SNB-75 CNS; SNB-19 CNS; U251 CNS; PC-3 prostate; SK-MEL-5 melanoma; UACC-62 melanoma; SK-MEL-28 melanoma.
What all share (test): NCI-60 one-dose screen, 48 h (100 = growth as untreated, 0 = no growth, -100 = all killed)
What all share (conditions): 10 µM unless noted

With `COc1ccccc1-n1cnc(N)c1C(=O)c1cc(OC)c(OC)c(OC)c1`, the growth was 35.5% in the test with HCT-15 colon; 11.7% in the test with HT29 colon; 8.36% (active) with SNB-75 CNS; 55.1% in the test on SNB-19 CNS; 36.8% in the test on U251 CNS; 50.2% in the test with PC-3 prostate. The growth was 28.5% in the test on SK-MEL-5 melanoma, 29.1% in the test with UACC-62 melanoma and 51.5% in the test on SK-MEL-28 melanoma.
`Cc1csc(-c2ccc3c(c2)COC3(CCCN(C)C)c2ccc(F)cc2)c1` (stereo not given): the growth with HCT-15 colon was 14.4%; with HT29 colon, -39.6% (active); in the test with SNB-75 CNS, 32%; in the test on SNB-19 CNS it was 74.8%; with U251 CNS, -45.1% (active); with PC-3 prostate, 28%. Moreover, the growth with SK-MEL-5 melanoma was 73.6%; with UACC-62 melanoma, -73.6% (active); in the test with SK-MEL-28 melanoma, 37.5%.
For the molecule `O=C(NO)c1ccc(Cn2c(=O)n(-c3ccccc3)c(=O)c3ccccc32)cc1`, the growth is 39.6% with HCT-15 colon; 41% with HT29 colon; 20.9% in the test on SNB-75 CNS; 33.4% in the test on SNB-19 CNS; -3.66% (active) in the test with U251 CNS; -7.98% (active) with PC-3 prostate. For the same molecule, the growth with SK-MEL-5 melanoma is 16.5%; in the test on UACC-62 melanoma it was -24.6% (active); in the test with SK-MEL-28 melanoma, -1.55% (active).
`O=C(/C=C\c1ccc2c(c1)OCO2)/C=C/c1ccc2c(c1)OCO2`: the growth in the test on HCT-15 colon was 11%; in the test on HT29 colon, 32.1%; with SNB-75 CNS, 75.7%; with SNB-19 CNS, 68.9%; in the test on U251 CNS, 19.4%; in the test on PC-3 prostate it was 91.1%. Moreover, the figures for the growth in the test with SK-MEL-5 melanoma, in the test with UACC-62 melanoma and in the test on SK-MEL-28 melanoma were 84%, 75.1% and 105%, respectively.
With `O=[N+]([O-])c1cc(S(=O)(=O)c2ccc(F)c([N+](=O)[O-])c2)ccc1F`, the growth was 36.5% in the test on HCT-15 colon; 97% in the test with HT29 colon; 97.2% with SNB-75 CNS; 106% in the test on SNB-19 CNS; 62.8% in the test with U251 CNS; 107% in the test on PC-3 prostate. In addition, the results for the growth in the test on SK-MEL-5 melanoma, in the test on UACC-62 melanoma and in the test with SK-MEL-28 melanoma were 106%, 105% and 110%, respectively.
Regarding `CC(c1ccccc1)N1C(=O)C(C2SC(=S)N(C(C)c3ccccc3)C2=O)SC1=S` (stereo not given), the growth is 54.9% in the test with HCT-15 colon; 72.5% in the test on HT29 colon; 89% with SNB-75 CNS; 78.6% in the test with SNB-19 CNS; 85% with U251 CNS; 84.7% in the test with PC-3 prostate. In addition, the growth in the test with SK-MEL-5 melanoma is 99.3%; in the test on UACC-62 melanoma, 77.7%; in the test with SK-MEL-28 melanoma it was 86.6%.
On to `CC1=CC(=O)N(c2cccc3c(N4C(=O)C=C(C)C4=O)cccc23)C1=O`, for which the growth with HCT-15 colon is -2.7% (active); with HT29 colon, 18%; with SNB-75 CNS it was 74.1%; in the test on SNB-19 CNS it was 102%; with U251 CNS it was 83.9%; in the test with PC-3 prostate it was 94.8%. In addition, the growth in the test on SK-MEL-5 melanoma was 105%; with UACC-62 melanoma it was 94.5%; in the test with SK-MEL-28 melanoma, 103%.
With `Nc1c2c(nc3ccc(Cl)cc13)CC(c1ccccc1)CC2=O` (stereo not given), the growth with HCT-15 colon is 16.7%; in the test with HT29 colon it was 13.1%; in the test on SNB-75 CNS, 23.4%; with SNB-19 CNS it was 37%; in the test on U251 CNS, 40.9%; in the test with PC-3 prostate, 54.8%. Further, the growth is 30.6% in the test on SK-MEL-5 melanoma, 23.7% with UACC-62 melanoma and 51.5% with SK-MEL-28 melanoma.
For the molecule `CCN1CCN(C(=O)[C@]23CC[C@@H](C)[C@H](C)[C@H]2C2=CC[C@@H]4[C@@]5(C)C/C(=C/c6cccc(OC)c6OC)C(=O)C(C)(C)[C@@H]5CC[C@@]4(C)[C@]2(C)CC3)CC1`, the growth in the test on HCT-15 colon is 19.2%; in the test on HT29 colon, 21.5%; in the test with SNB-75 CNS it was 35.6%; with SNB-19 CNS, 53.1%; in the test with U251 CNS, 38.4%; with PC-3 prostate it was 18.8%. Moreover, the growth in the test with SK-MEL-5 melanoma is 46.2%; with UACC-62 melanoma, 57.4%; in the test with SK-MEL-28 melanoma it was 58.7%.
For `O=c1[nH]ncc(Br)c1Br`, the growth in the test with HCT-15 colon is 15.7%; with HT29 colon, -35.1% (active); with SNB-75 CNS it was 79.8%; in the test with SNB-19 CNS, 72.4%; with U251 CNS it was 30.9%; with PC-3 prostate it was 65.7%. Further, the growth in the test with SK-MEL-5 melanoma was 69.4%; in the test on UACC-62 melanoma, 87.3%; in the test on SK-MEL-28 melanoma, 14.7%.
For `O=C1c2cccc3cccc(c23)C(=O)N1CC#Cc1ccc2c3c(cccc13)C(=O)N(CCN1CCNCC1)C2=O`, the growth in the test with HCT-15 colon is 61.7%; in the test with HT29 colon, 23.5%; in the test on SNB-75 CNS it was 99.6%; in the test with SNB-19 CNS it was 86.2%; in the test on U251 CNS it was 56.4%; with PC-3 prostate it was 85.5%. The growth in the test on SK-MEL-5 melanoma was 103%; with UACC-62 melanoma, 105%; in the test on SK-MEL-28 melanoma it was 13.5%.
For the molecule `COC(=O)C(Cc1ccccc1)n1cc(COc2nc(Cl)nc(Nc3ccc(Cl)cc3)n2)nn1` (stereo not given), the growth is 91% in the test with HCT-15 colon; 95.5% in the test with HT29 colon; 104% in the test with SNB-75 CNS; 98.2% in the test on SNB-19 CNS; 94.1% with U251 CNS; 101% in the test with PC-3 prostate. Moreover, the growth with SK-MEL-5 melanoma was 103%; with UACC-62 melanoma it was 93.1%; in the test on SK-MEL-28 melanoma, 107%.
As for `CCc1nnc(NC(=O)c2ccoc2COc2ccccc2)s1`, the growth in the test on HCT-15 colon is 24.3%; in the test with HT29 colon, 28.6%; in the test on SNB-75 CNS it was 8.1% (active); in the test on SNB-19 CNS, 42.4%; in the test on U251 CNS, 49.7%; in the test on PC-3 prostate, 67%. For the same molecule, the growth was 44.5% in the test on SK-MEL-5 melanoma, 34.8% in the test with UACC-62 melanoma and 51.2% with SK-MEL-28 melanoma.
Consider `Cn1cc(-c2csc(-c3c[nH]c4ccc(F)cc34)n2)c2cccnc21`, for which the growth in the test on HCT-15 colon was 19.2%; in the test on HT29 colon it was 11.3%; in the test with SNB-75 CNS it was 36.4%; in the test with SNB-19 CNS it was 54.4%; in the test on U251 CNS it was 37.5%; with PC-3 prostate, 48%. Also, the growth in the test with SK-MEL-5 melanoma is 25.9%; in the test with UACC-62 melanoma, 39.6%; with SK-MEL-28 melanoma, 57.4%.
For the molecule `COc1ccc(-c2c(-c3nc4ccc(N5CCOCC5)cc4[nH]3)[nH]c(C)c2C(C)=O)cc1`, the growth in the test with HCT-15 colon is 3.79% (active); in the test on HT29 colon, 20.8%; with SNB-75 CNS, 1.76% (active); in the test on SNB-19 CNS, 39.7%; with U251 CNS it was 54.3%; with PC-3 prostate it was 48.7%. Further, the growth with SK-MEL-5 melanoma was 22.2%; in the test with UACC-62 melanoma it was 15.7%; in the test with SK-MEL-28 melanoma it was 45.8%.
